Assay outcomes (PubChem BioAssay)
The full list was thinned out, with hits kept by preference.
Sm TGR inh: inhibitors of Schistosoma mansoni thioredoxin glutathione reductase; 3% of 360,000 active; Q962Y6; purified TGR, DTNB reduction, TNB absorbance 405 nm; Potency, µM (series often up to 114 µM), without a hit: at the top dose activity change, negative = inhibition, actives largely listed as inhibitors; also: potency is read from the fitted curve at half-maximal effect; % is scaled to controls: 0 for no effect and ±100 for the full control effect; nearly all actives have a fitted effect of over 60% in size
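TGR 20 nM + NADPH 100 uM (dispensed conc.), cpd preinc 15 min RT; start with NADPH (500 uM addition) then DTNB (15 mM addition). Kinetic TNB absorbance, 405 nm filter. Four-parameter Hill fit across titration.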
TbPYK inhibitor: inhibitors of Trypanosoma brucei pyruvate kinase | Q57TT1 | TbPYK enzyme, Kinase-Glo Plus ATP luminescence, 45 min | Potency, µM (top dose mostly 76.8 µM), inactives show at the top dose activity, negative = inhibition, actives largely listed as inhibitors | 0.12% of 410,000 active; also: potency is read from the fitted curve at half-maximal effect; % is scaled to controls: 0 for no effect and ±100 for the full control effect; nearly all actives have a fitted effect of over 50% in size
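Quantitative HTS: titrated library compounds versus trypanosomal pyruvate kinase in TEA buffer (pH 7.2) containing KCl, MgCl2, BSA and Tween-20. Reactions were initiated with ADP, 130 uM final. Kinase-Glo Plus luminescence was read after 45 min at RT.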
Shiga toxin inh: Shiga toxin inhibition; Vero cells, Shiga toxin protein synthesis inhibition reporter; inhibition, % at 38.7 µM; 9.2% of 290,000 active; AID 2315; in the data active = inhibition mostly above about 28%, no sharp cut-off; inactive = mostly below about 43%; also: 0% is about no effect
FBPA Giardia inh: blocks Giardia fructose-bisphosphate aldolase activity | Potency, µM (series often up to 59.6 µM), without a hit: at the highest dose activity, negative = inhibition, hits mostly inhibitors | 0.71% of 290,000 active | A8B2U2 | purified Giardia FBPA; also: potency is read from the fitted curve at half-maximal effect; % is scaled to controls: 0 for no effect and ±100 for the full control effect; nearly all actives have a fitted effect of over 55% in size
Target sequence (A8B2U2 whole entry, looked up): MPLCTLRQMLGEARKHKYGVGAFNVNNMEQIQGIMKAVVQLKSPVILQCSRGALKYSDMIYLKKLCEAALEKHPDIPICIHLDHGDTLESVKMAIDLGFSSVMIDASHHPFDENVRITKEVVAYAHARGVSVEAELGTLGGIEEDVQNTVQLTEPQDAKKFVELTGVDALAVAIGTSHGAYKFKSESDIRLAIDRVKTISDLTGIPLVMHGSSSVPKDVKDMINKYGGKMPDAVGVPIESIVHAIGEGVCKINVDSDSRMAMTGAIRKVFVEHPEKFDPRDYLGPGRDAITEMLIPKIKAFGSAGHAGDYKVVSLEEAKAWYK
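Giardia FBPA (40 nM reagent) was preincubated 10 min at RT with compound (up to 57.5 uM final), then substrate plus GAPDH/TPI/NAD/arsenate coupling system with diaphorase/resazurin was added; resorufin fluorescence (525/598 nm) was read after 20 min.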
LmPK inh: blocks Leishmania mexicana pyruvate kinase activity. Q27686. purified LmPK, Kinase-Glo ATP luminescence, 1 h. Potency, µM (series often up to 57.5 µM), inactives show at the top dose activity change, negative = inhibition, most hits filed as inhibitors. 0.37% of 290,000 active; also: potency is read from the fitted curve at half-maximal effect; % is scaled to controls: 0 for no effect and ±100 for the full control effect
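Purified LmPK (0.1 nM) with 0.5 mM PEP and 0.1 mM ADP in imidazole buffer pH 7.2 with MgCl2/KCl, 1 h at room temperature. ATP formed was read by luciferase luminescence and normalized to no-enzyme and uninhibited controls.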
Cycloheximide cs: affects cycloheximide protein synthesis inhibition readout, counter-screen; cell reporter, cycloheximide protein synthesis inhibition counterscreen; max response, %; 12% of 300,000 active; in the data active = max response mostly above about 13%, no sharp cut-off; inactive = mostly below about 14%; also: read at 38.3 µM for the half of the compounds with a filed dose; 0% is about no effect
* marks the source's active call; other numbers are inactive results; ? = inconclusive; nt = not tested or not shown; + = active, no number; [ ] = remark or other dose. Unless noted, calls follow the shape of the dose curve; as a rule, active = well fitted curve in the direction sought with a large enough effect; inconclusive = small, poorly fitted or top-dose-only effect, or another doubt; inactive = no such curve, though single readings can be large; an effect the other way counts as inactive or inconclusive.

SMILES | Sm TGR inh | TbPYK inhibitor | Shiga toxin inh | FBPA Giardia inh | LmPK inh | Cycloheximide cs
CCN(C)Cc1c(C(=O)N2CCc3ccccc3C2)nc2ccc(Cl)cn12 | 35µM* | -7% | -8 | 1% | 8% | -2
COc1cc(-c2nc3nc[nH]n3c2Nc2ccc(C(C)C)cc2)ccc1O | 14µM* | 3% | nt | nt | nt | nt
CSc1ccc(CN(C)CC(=O)Nc2ccc(NC(C)=O)cc2)cc1 | 3% | -3% | -11 | 3% | 5%[11.5 µM] | -3
CCN1CCN(Cc2ccc(NC(=O)Nc3cccs3)cc2)CC1 | -32% | -3% | 40* | -2% | -2% | 41*
OC[C@H]1NC[C@H](O)[C@@H](O)[C@@H]1O | nt | nt | 4 | 4% | nt | -2
CC(C)(C)NC(=O)C(c1ccncc1)N(Cc1ccco1)C(=O)c1ccc(-c2ccccc2)[nH]1 (stereo not drawn) | 10µM* | -8% | 91* | -16% | 5% | 39*
O=C1CC(c2ccccc2Cl)CC(O)=C1C=Nc1ccccc1 (stereo not drawn) | -5% | -4% | -2 | 8% | 0% | 2
O=C(Nc1ccc(-c2cn3c(n2)SCC3)cc1)c1ccc2ccccc2n1 | 0% | -2% | 48* | -14% | -2% | 50*
CCc1sc(C(=O)Nc2nccs2)cc1C | 0% | -4% | 55* | -8% | -2% | 57*
CCC(=O)Nc1cc(NC(=O)CSc2ncc(-c3ccc(F)cc3)n2Cc2ccco2)ccc1C | 45µM* | -4% | 76* | 2% | -1% | 27*
N#CC1(C#N)CC(C=O)=C(N)C1(C#N)CC(=O)C12CC3CC(CC(C3)C1)C2 (stereo not drawn) | 40µM* | -19% | -14 | -3% | 3% | -5
O=C(N/N=C/c1cc([N+](=O)[O-])ccc1O)Nc1ccccc1 | 8%[57.1 µM] | 3% | 15 | 12% | -5% | 11
Cc1cc(NC(=O)c2n[nH]c(=O)c3ccccc23)ccc1Br | 20% | -9% | 17 | 2% | 3% | -1
CCNC(=O)OCc1cn(-c2ccccc2)nn1 | -1% | 2% | 30 | 1% | -2% | 14
O=C(Cc1ccccc1)Nc1nc(=O)c2ccccc2s1 | 21% | 1% | -3 | nt | 1% | 0
Oc1ccc(Cl)cc1-c1cc(-c2ccccc2Cl)[nH]n1 | 5% | 2% | 52* | -9% | 2% | 23*
O=C(N/N=C\c1cccnc1)c1ccc(Cl)cc1Cl | 5% | 1% | 54* | 7% | -1% | 31*
COc1ccc(/C=C2\SC(N3CCCCC3)=NC2=O)cc1 | 3% | 14% | 21 | 4% | 2% | 22*
CCCc1cc(=O)[nH]c(SCc2nc3ccccc3s2)n1 | -3% | -1% | 5 | -26% | 3% | 52
CC1CCCC(C)N1C(=O)CSc1ccc(-c2ccc3c(c2)OCCO3)nn1 (stereo not drawn) | -3% | 4% | 40 | -17% | 0% | 11
CCNC(=O)NC(=O)COC(=O)c1ccccc1SCC(=O)NC(=O)NCC | -20% | ? | 68 | 10% | ? | 63*
O=c1c(-c2ccc(F)cc2)nc2cnc(N3CCNCC3)nc2n1Cc1ccc(F)cc1 | nt | nt | nt | -1% | nt | nt
O=c1c(-c2cc(F)cc(F)c2)nc2cnc(N3CCNCC3)nc2n1-c1ccccc1 | nt | nt | nt | 4% | nt | nt
Cc1cc(=O)oc2cc(OCc3nnc(-c4ccccc4Br)o3)ccc12 | 2%[11.4 µM] | 27% | -14 | 0% | 2% | -3
Cc1c(Cl)cccc1NC(=O)CSc1nc2ncccc2o1 | 38% | 4% | nt | nt | nt | nt
SMILES | Sm TGR inh | TbPYK inhibitor | Shiga toxin inh | FBPA Giardia inh | LmPK inh | Cycloheximide cs
CCOC(=O)C1(CCOC)CCN(C(=O)c2ccc(CSC)o2)CC1 | ? | -2% | 11 | nt | -3% | 5
CCOc1ccc(CN2CCc3nc(Nc4ccc5c(c4)OCCO5)ncc3C2)cc1 | 8% | -9% | nt | nt | nt | nt
COCCCN1C(=O)C(CC(=O)NC2CCCC2)CC(C(=O)N2CCOCC2)=C1C (stereo not drawn) | nt | 0% | nt | nt | nt | nt
CCC(=O)Nc1sc2c(c1C#N)CCC2 | -16% | -15% | 29 | 1% | 8% | 6
COc1ccccc1NC(=O)CSc1nnc(-c2ccccn2)o1 | 0% | 2% | 29 | -6% | 0% | -2
CCOC(=O)CN(C)C(=O)C1CC(CO[Si](C)(C)C(C)(C)C)=CN1C(=O)OC(C)(C)C (stereo not drawn) | nt | nt | 4 | -1% | nt | 7
Cc1noc(C)c1-c1cc(NC2CCNCC2)ncn1 | nt | nt | nt | -3% | nt | nt
O=[N+]([O-])c1ccc(O)c([N+](=O)[O-])c1 | nt | 1% | nt | 22% | nt | nt
Cc1ccc(CN2CCN(CC(=O)N/N=C/c3c[nH]c4ccccc34)CC2)cc1 | -6% | 1% | -5 | 6% | 7% | 0
CC[C@H](C)/C=C(C)/C=C/C1=CC2=CC(=O)[C@]3(C)OC(=O)[C@@H](C(C)=O)[C@@H]3C2=CO1 | 14µM* | 1% | 3 | -21% | -2% | 6
Cc1ccc(Cn2c(=O)n(Cc3ccccc3)c(=O)c3c(C)c(C)sc32)cc1 | 1% | 6% | nt | nt | nt | nt
O=C(Nc1ccc(Cc2ccncc2)cc1)c1ccc(Cl)c([N+](=O)[O-])c1 | 9% | -1% | -2 | ? | 1% | 8.6*
CCCCOC(=O)CSc1nc2c(cc1C#N)C(=O)CC(C)(C)C2 | 11% | 0% | + | 3% | 1% | 47*
CC(C)(C)C(=O)OCc1cn(-c2ccc(Cl)cc2)nn1 | 7% | -5% | 40 | -4% | -2% | 24*
CC(=O)Oc1c(I)cc(I)cc1C(=O)Nc1ccc(Cl)cc1 | 2% | 0% | 36 | nt | -3% | 24*
CCc1ccc(CN(C(=O)c2ccc(OC)cc2)C2CCS(=O)(=O)C2)cc1 (stereo not drawn) | 7% | 5% | nt | nt | nt | nt
O=C(/C=C/c1cccs1)Nc1sc2c(c1C(=O)O)CCCC2 | 4% | 8% | 30 | 15% | -5% | 25
COc1ccc(C2=NN(C(=O)c3cccs3)C(c3ccccc3O)C2)cc1 (stereo not drawn) | 1% | -3% | 87 | 9% | -2% | 26*
N#Cc1ccc(NC(=O)c2ccc3c(c2)nnn3C2CCCC2)cc1 | 4.5µM* | -3% | nt | nt | nt | nt
Cc1ccc(-c2nnc(SCC(=O)c3ccc(Cl)cc3)n2-c2ccccc2)cc1 | -2% | -9% | nt | nt | nt | nt
CCCOc1ccc(NC2=CC(=O)CC(C)(C)C2)cc1 | -11% | -1% | 48 | 1% | -2% | 17*
N/C(=N\OC(=O)c1ccco1)c1cccnc1 | nt | 1% | 109* | 2% | -10% | 34*
Cc1ccc([C@H]2C[C@H](O)[C@@H](n3cc(-c4ccc(F)cc4)nn3)CN2CC2CCCCC2)cc1 | nt | -3% | nt | nt | nt | nt
Cc1ccc(S(=O)(=O)c2nc(-c3ccco3)oc2N2CCC(C)CC2)cc1 | 40µM* | -18% | -5 | nt | 2% | 15
CCCc1cc(=O)[nH]c(SCC(=O)N(CC)c2c(N)n(Cc3ccccc3)c(=O)[nH]c2=O)n1 | 4% | -6% | nt | nt | nt | nt
COc1ccc(-c2nc3cnc(N4CCNCC4)nc3n(CCC#N)c2=O)cc1 | nt | 2% | nt | -4% | nt | nt
CSc1nc(Cl)cc(Nc2ccc(O)cc2)n1 | -9% | 3% | 63 | -3% | 1% | 42*
